Results filed as inconclusive are left out. Entries that show only a call come without a potency. Active and inactive are the calls of the source. Calls follow the shape of the dose curve; as a rule, active = well fitted cell-killing curve with a large enough effect; inconclusive = small, poorly fitted or top-dose-only effect, or effect the other way, or another doubt; inactive = no such curve, though single readings can be large or run the other way.
assay: Identifying Small Molecule Inhibitors of Pancreatic Cancer Stem Cells (Panc1, Adherent) (AID 1259362); conditions: Potency: viability; series mostly up to 46.1 µM
Text: Progenitor-like cancer cells, often referred to as cancer stem cells (CSC), are believed to be the drivers of therapeutic resistance and rapid recurrence. CSCs are postulated to reside in specific niches characterized by low oxygen tension, limited nutrient supply, and high redox load. Selectively targeting CSC, alone or in combination with cytotoxic agents, as a means to produce durable remissions is an appealing concept. Modeling these cells in in vitro setting is an important step in finding new therapies and/or targets. Multiple reports highlight that forcing cells in culture into 3-dimensionaly architectures (spheroids) re-establishes key progenitor-like transcriptional signatures. Pancreatic cancer is among the diseases with the most dismal outlook which is driven, largely, by recurance following front-line therapies. […] In hopes of deriving new insight into the targeting of these pancreatic CSCs we examined three established pancreatic cancer cell lines in cytotoxicity assays versus a collection of approved and investigational drugs. Importantly, we screened these lines as traditional monolayer (2D) and spheroid (3D) formats to gain an appreciation of agents with differential activity.
Multicellular tumor spheroids from Panc1, MiaPaCa-2, and the primary low-passage tissue culture line SB.06 were seeded in stem cell media (SCM) in nonadherent 6-well plates coated with hydrogel (Corning Life Sciences, Chelmsford, Mass) and pancreatic spheres generated for 14 days before screening. Cells were seeded into 1536-well solid-bottom white tissue culture treated Greiner Bio One Plates (789173-F) using a MultiDrop Combi (Thermofisher Scientific) dispenser and a small sterile cassette. One column was media alone to be used as a :"no cells" control. The plates were then covered with sterilized stainless steel gasketed lids from Kalypsys. After allowing cells to attach for 4 hours, 23 nL of test compound or control (negative control DMSO and positive control 9.2 uM Bortezomib-final) were added from a 1536-well polypropylene compound source plate to each well using a 1536 head pin tool from Kalypsys. Cells were then incubated for 48 hours at 37C, 95% relative humidity and 5% CO2. After 48 hours, plates were removed from the incubator and 3 uL of CellTiter-Glo (Promega) was added using an Aurora Flying Reagent Dispenser Bioraptor. Plates were incubated at room temperature for 10 minutes prior to reading the luminescence on the Viewlux (PerkinElmer). The relative luciferase units are used to calculate the percent activity using the activity of DMSO in the cells and no cells columns for normalization of no inhibition and full inhibition respectively.
Potency is read from the fitted curve at half-maximal effect.

| Compound | Potency |
| --- | --- |
| CCOC(=O)N[C@@H]1CC[C@@H]2[C@@H](C1)C[C@H]1C(=O)O[C@H](C)[C@H]1[C@@H]2C=Cc1ccc(-c2cccc(F)c2)cn1 | inactive |
| C[C@]12CCC(=O)C=C1CC[C@@H]1[C@@H]2[C@@H](O)C[C@@]2(C)[C@H]1CC[C@]2(O)C(=O)CO | inactive |
| O=c1[nH]c(-c2ccc(C(F)(F)F)cc2)nc2c1CSCC2 | inactive |
| CCC(C)N(C)C(=O)c1cc2ccccc2c(-c2ccccc2Cl)n1 (stereo not given) | inactive |
| CNCc1ccc(-c2[nH]c3cc(F)cc4c3c2CCNC4=O)cc1 | inactive |
| Fc1ccc(Cl)cc1-c1nc(Nc2ccncc2)c2nccnc2n1 | inactive |
| Cc1cccc(-c2[nH]c(C(C)(C)C)nc2-c2ccc3nccnc3c2)n1 | inactive |
| COc1ccccc1[C@H](c1cccc2ccccc12)[C@@](C)(C#N)C(=O)N1CCC(c2cccc(C(F)(F)F)c2)CC1 | inactive |
| OC[C@H](Cc1ccccc1)Nc1nc(Oc2ccc3c(c2)CCC3)nc2c1ncn2Cc1ccc(-c2ccccc2)cc1 | 1.32 µM (active) |
| C/C(=C\C(=O)Nc1ccccc1C(=O)O)c1ccc2ccccc2c1 | inactive |
| c1ccc(-c2nn3c(c2-c2ccnc4cc(OCCN5CCOCC5)ccc24)CCC3)nc1 | inactive |
| Cc1cc2c(F)c(Oc3ncnn4cc(OC[C@@H](C)O)c(C)c34)ccc2[nH]1 | inactive |
| CCC(C)n1ncn(-c2ccc(N3CCN(c4ccc(OC[C@H]5CO[C@](Cn6cncn6)(c6ccc(Cl)cc6Cl)O5)cc4)CC3)cc2)c1=O (stereo not given in full) | inactive |
| COc1ccccc1-c1cccc(-c2c(O)c3cc(C#N)c(Cl)cc3[nH]c2=O)c1 | 1.18 µM (active) |
| COc1cc2nccc(Oc3ccc(NC(=O)NC4CC4)c(Cl)c3)c2cc1C(N)=O | inactive |
| O=C1CCCC2=C1C(c1[nH]ncc1Cl)N=C(Nc1nc3ccccc3o1)N2 (stereo not given) | inactive |
| NC(=O)C1CCCc2c1[nH]c1ccc(Cl)cc21 (stereo not given) | inactive |
| CCCCCCCc1ccc(CCc2cccc(O)c2C(=O)O)cc1 | inactive |
| NC(=O)c1ccc(-c2nc(-c3ccc4c(c3)OCO4)c(-c3ccccn3)[nH]2)cc1 | inactive |
| CCc1cc(Nc2nccc(-c3c(-c4ccc(OC)c(C(=O)Nc5c(F)cccc5F)c4)nc4ccccn34)n2)c(OC)cc1N1CCC(N2CCN(S(C)(=O)=O)CC2)CC1 | inactive |

| Compound | Potency |
| --- | --- |
| Nc1ncnc2nc(-c3ccc(N4CCOCC4)nc3)cc(-c3cccc(Br)c3)c12 | inactive |
| CNC(=O)c1ccc(N2C(=S)N(c3ccc(C#N)c(C(F)(F)F)c3)C(=O)C2(C)C)cc1F | inactive |
| Nc1cccc(S(=O)(=O)N2CCCN(S(=O)(=O)c3ccc4c(c3)OCCO4)CC2)c1 | inactive |
| COc1ccc2c3n(c(=NC(=O)c4cccnc4)nc2c1OC)CCN3 | 2.35 µM (active) |
| CCN(c1ccccc1)c1cc(NC)[n+](C)c(C)n1 | inactive |
| CCOc1cc(C(=O)Nc2ccc(Cl)c(-c3nc4ccccc4[nH]3)c2)cc(OCC)c1OCC | inactive |
| CCn1c(-c2nonc2N)nc2cnc(Oc3cccc(NC(=O)c4ccc(OCCN5CCOCC5)cc4)c3)cc21 | inactive |
| Cc1csc(NC(=O)c2sc3nc4c(c(C(F)(F)F)c3c2N)CCC4)n1 | inactive |
| CCCc1nc2c(C)cc(-c3nc4ccccc4n3C)cc2n1Cc1ccc(-c2ccccc2C(=O)O)cc1 | inactive |
| O=S(=O)(N=Cc1c(O)ccc2ccccc12)c1cccs1 | inactive |
| COc1cccc2cc(-c3nc(C4CCC(C(=O)O)CC4)n4ncnc(N)c34)[nH]c12 (stereo not given) | inactive |
| Cc1ccnc(NS(=O)(=O)c2ccc(NC(=O)Nc3ccc(S(=O)(=O)Nc4nccc(C)n4)cc3)cc2)n1 | 0.0235 µM (active) |
| CN([C@@H](Cc1ccc(OS(=O)(=O)c2cccc3cnccc23)cc1)C(=O)N1CCN(c2ccccc2)CC1)S(=O)(=O)c1cccc2cnccc12 | inactive |
| O=C(O)CCc1ccc(NCc2cccc(Oc3ccccc3)c2)cc1 | inactive |
| O=C(O)c1ccc(-c2c[nH]c3ccc(-c4ccccc4)cc23)cc1C1CCCC1 | inactive |
| COc1ccc(CC2=NN3C([C@@H](CCc4ccccc4)[C@@H](C)O)=NC(C)C3C(=O)N2)cc1OC (stereo not given in full) | inactive |
| CC(C)c1onc(-c2c(Cl)cccc2Cl)c1COc1ccc(/C=C/c2cccc(C(=O)O)c2)c(Cl)c1 | inactive |
| CC(=O)NC(C)c1ccc(Oc2ccc(OC(C)C)cc2)cc1 (stereo not given) | 4.69 µM (active) |
| CC[C@H](Nc1ncnc2nc[nH]c12)c1nc2cccc(F)c2c(=O)n1-c1ccccc1 | inactive |
| COc1cc2c(cc1OC)CN(CCc1ccc(NC(=O)c3cccc4c(=O)c5cccc(OC)c5[nH]c34)cc1)CC2 | inactive |

From PubChem BioAssay (NCATS)
